# Screening data: PubChem BioAssay, NMMLSC
# A selection: hits, their analogues and other compounds. The true share with any hit is near 1.2%.
# RGS4-Gao reg = modulators of RGS4 binding to Galphao, primary screen, biochemical, multiplexed bead flow cytometry; 0.33% of 220,000 active; binding response (% of control), % at 10 µM; actives lie on both sides; AID 1415, 2008; Guanine nucleotide-binding protein G(o) subunit alpha (Homo sapiens), P09471; in the data active = binding response below about 49% or above about 150%; inactive = in between;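 also: fluorescent Galphao activated with aluminum fluoride binding bead-coupled RGS4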
# Target sequence (P09471 whole entry, looked up): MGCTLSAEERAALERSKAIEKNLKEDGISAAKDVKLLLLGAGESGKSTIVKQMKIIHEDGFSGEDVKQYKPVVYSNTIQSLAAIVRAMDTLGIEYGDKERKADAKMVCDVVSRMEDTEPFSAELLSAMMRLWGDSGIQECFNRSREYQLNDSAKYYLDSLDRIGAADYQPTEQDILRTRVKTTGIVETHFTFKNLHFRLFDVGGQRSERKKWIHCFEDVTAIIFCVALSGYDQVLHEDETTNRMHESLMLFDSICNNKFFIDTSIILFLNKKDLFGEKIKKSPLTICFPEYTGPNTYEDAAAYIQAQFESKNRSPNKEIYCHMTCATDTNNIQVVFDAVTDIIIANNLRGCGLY
# GSH fluor = compound fluorescence on glutathione beads, profiling panel, artefact control, biophysical, 488/530 nm, flow cytometry. GSH beads flow cytometry, compound fluorescence 488/530 nm; hits give high values. fluorescence (KMESF) at 10 µM. 0.25% of 190,000 active; in the data active = fluorescence above about 89;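 also: glutathione beads carrying GST-tagged Bcl family fusion proteins plus one bare bead set; values are compound well signal with DMSO vehicle wells as background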
# RGS7-Gao = RGS7-Galphao binding modulators, primary screen, biochemical, multiplexed bead flow cytometry; actives lie on both sides; binding response (% of control), % at 10 µM; 0.35% of 220,000 active; AID 1439, 2008; in the data active = binding response below about 49% or above about 150%; inconclusive = no clear call, values can overlap the other calls; inactive = in between;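 also: fluorescent Galphao held in activated GDP-AlF4 state binding bead-coupled RGS7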
# Avidin bead fluor = green autofluorescence of compounds with avidin beads – biophysical, 488/530 nm, flow cytometry, artefact control, profiling panel; compound fluorescence 488/530 nm; hits give high values; fluorescence (KMESF) at 10 µM; 0.38% of 220,000 active; in the data active = fluorescence above about 47
# RGS16-Gao HTS = modulators of RGS16 binding to Galphao, primary screen, biochemical, human proteins, multiplexed bead flow cytometry. Regulator of G-protein signaling 16 (Homo sapiens) + Guanine nucleotide-binding protein …. 0.38% of 220,000 active. bead-based flow cytometry RGS16-Galphao binding, fluorescence; actives lie on both sides. binding response (% of control), % at 10 µM;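 also: Galphao activated by GDP with aluminum fluoride before binding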
# Target sequence (O15492 whole entry, looked up): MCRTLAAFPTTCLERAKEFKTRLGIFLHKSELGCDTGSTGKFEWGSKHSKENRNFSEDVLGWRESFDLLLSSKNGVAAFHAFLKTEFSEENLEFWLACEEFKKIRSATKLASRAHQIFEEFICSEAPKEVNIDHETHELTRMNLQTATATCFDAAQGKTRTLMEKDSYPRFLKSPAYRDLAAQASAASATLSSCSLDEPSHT
# Target sequence (P09471 whole entry, looked up): as the sequence (P09471 whole entry, looked up) above
# RGS8-Gao = RGS8-Galphao binding modulators, primary screen, biochemical, multiplexed bead flow cytometry | 0.34% of 220,000 active | response (percent of control binding), % at 10 µM | AID 1423, 2008 | actives lie on both sides; in the data active = response below about 60% or above about 140%; inactive = in between;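 also: Galphao activated as the GDP aluminium fluoride complex binding bead-coupled RGS8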
# RGS4-Gao HTS = modulators of RGS–Galpha-o binding, primary screen, biochemical, multiplexed beads, flow cytometry, RGS4/7/8/16/19. 99% of 1,600 active. RGS4–Galpha-o binding response, % at 10 µM. multiplexed bead flow cytometry. shares compounds with RGS16-Gao HTS. AID 1504, 2009;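 also: fluorescently labeled Galpha-o bound to GDP with aluminium fluoride binding biotinylated RGS beads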
# Avidin counter = disruption of biotin probe capture by avidin, counter-screen for RGS protein interaction modulators, biochemical, flow cytometry, bead-based. inhibition, % at 10 µM. shares compounds with RGS16-Gao HTS. 1,700 tested, under 10 active. AID 1783, 2009. streptavidin beads, fluorescein-biotin binding;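 active = inhibition above 50%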;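 also: median green fluorescence of gated singlet beads compared with DMSO control wells; 0% = DMSO wells and 100% = complete loss of bead fluorescence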
# RGS8-Gao confirm = RGS8-Galphao binding modulators, confirmation, biochemical, multiplexed bead flow cytometry, single concentration; bead-based flow cytometry RGS8-Galphao binding, fluorescence; actives lie on both sides; shares compounds with RGS16-Gao HTS; binding response (% of control), % at 10 µM; 3% of 1,700 active; in the data active = binding response below about 72% or above about 130%; inactive = in between;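 also: Galphao activated as GDP AlF4 complex before binding bead RGS8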
# RGS7-Gao single = RGS7-Galphao binding modulators, confirmation, biochemical, multiplexed bead flow cytometry, single concentration; bead-based flow cytometry RGS7-Galphao binding; actives lie on both sides; response (percent of control binding), % at 10 µM; 7.8% of 1,700 active; shares compounds with RGS16-Gao HTS; in the data active = response below about 75% or above about 130%; inactive = in between;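 also: fluorescent Galphao activated with GDP and aluminum fluoride binding bead-coupled RGS7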
# RGS16-Gao single = modulators of RGS16-Galphao protein binding, confirmation, biochemical, single concentration, multiplexed bead flow cytometry; bead-based flow cytometry; actives lie on both sides; shares compounds with RGS16-Gao HTS; response (% of control binding), % at 10 µM; 4% of 1,700 active; in the data active = response below about 74% or above about 130%; inactive = in between;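 also: Galphao activated as the GDP aluminium fluoride complex binding bead-coupled RGS16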
# RGS4-Gao confirm = modulators of RGS4-Galphao protein binding, confirmation, biochemical, single concentration, multiplexed bead flow cytometry | actives lie on both sides | binding response (% of control), % at 10 µM | shares compounds with RGS16-Gao HTS | 4% of 1,700 active; in the data active = binding response below about 74% or above about 130%; inactive = in between
# RGS19-Gao single = regulators of RGS19-Galphao binding, confirmation, biochemical, single point, multiplexed bead flow cytometry | bead-based flow cytometry RGS19-Galphao binding; actives lie on both sides | 5% of 1,700 active | AID 1841, 2009 | shares compounds with RGS16-Gao HTS | response (percent of control binding), % at 10 µM; in the data active = response below about 50% or above about 160%; inactive = in between;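 also: 100% = no compound control and 0% = blank background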
# An asterisk follows results filed as active; ? = inconclusive; nt = not tested or not shown; [ ] = dose if it differs, or a comment. Unless noted, no rule for the calls is given here.
SMILES,RGS4-Gao reg,GSH fluor,RGS7-Gao,Avidin bead fluor,RGS16-Gao HTS,RGS8-Gao,Avidin counter,RGS8-Gao confirm,RGS7-Gao single,RGS16-Gao single,RGS4-Gao confirm,RGS19-Gao single,others
Cc1ccc(NC(=O)NC(=O)N(C(C)C)S(C)(=O)=O)nc1,100.2,8,97.9,16,239.1*[activator],118.6,nt,nt,nt,nt,nt,nt,RGS4-Gao HTS=100.2*
O=C1/C(=C/c2cccnc2)SC(=S)N1c1ccc(O)cc1,101.4,nt,?,5,107.4,101.5,nt,nt,nt,nt,nt,nt,
Nc1ccccc1N1CCOCC1,97.8,9,99.5,11,90.8,96.0,nt,nt,nt,nt,nt,nt,
COc1ccccc1NC(=O)Cn1nnc2sc3c(c2c1=O)CC(C)(C)OC3,95.7,nt,?,3,99.1,99.3,nt,nt,nt,nt,nt,nt,
COc1ccc(C(c2nnnn2C2CCCC2)N2CCC(C)CC2)c(OC)c1 (stereo unspecified),188.3*[activator],32,174.5*[activator],nt,nt,nt,0.8,102.0,103.0,102.5,102.6,112.5,
Cc1ccc(C)n1-c1cccc(C(=O)O)c1,84.0,7,22.0*,2,91.2,49.2*,nt,nt,nt,nt,nt,nt,RGS4-Gao HTS=84.0*
O=S(=O)(CCc1ccccc1)N1CCOCC1,48.0*,9,67.6,8,-84.7,68.5,-1.0,96.6,81.1,90.9,84.0,88.4,
COc1ccc(C2=CC(=O)C=CC2=O)cc1,93.3,nt,?,5,67.0,71.4,0.6,53.0*,80.5,14.6*,97.0,31.6*,
Cc1cc(C)cc(NC(=S)NCc2ccc(S(N)(=O)=O)cc2)c1,97.0,12,nt,nt,109.5,94.6,3.0,97.3,104.9,102.0,100.2,108.0,
COc1cccc(N2CCN(CC(=O)c3c(C)[nH]c4ccccc34)CC2)c1,22.1*,34,17.4*,-1,14.7*,14.6*,-1.3,100.9,99.9,102.6,99.2,108.0,
COc1ccc(/C=C2\N=C(c3ccccc3)N(c3ccc(C(=O)O)cc3)C2=O)cc1OC,114.3,nt,?,11,112.6,103.9,nt,nt,nt,nt,nt,nt,
O=C1C(C=NCc2ccco2)=C(O)c2ccccc21,90.5,9,92.9,8,-57.5*,87.4,1.4,98.2,93.0,95.8,96.8,98.7,RGS4-Gao HTS=90.5*
CC1(C)Cc2ccccc2C(NN=C2CCCC2)=N1,98.2,19,88.1,4,104.5,81.7,nt,nt,nt,nt,nt,nt,
S=C(Nc1ccc(Cl)cc1)N1CCCC1,99.0,6,98.2,1,60.9,84.9,nt,nt,nt,nt,nt,nt,
CC(=O)c1ccc(NS(=O)(=O)c2c(C)cc(C)cc2C)cc1,95.3,14,93.2,11,116.0,104.0,nt,nt,nt,nt,nt,nt,
CC(=O)c1ccc(NC(=O)c2ccc(C)c(Br)c2)cc1,98.4,18,92.4,7,59.6,92.9,nt,nt,nt,nt,nt,nt,
CCOCCCNC(=O)NC(=O)CN1CCN(S(=O)(=O)c2ccc3c(c2)OCCO3)CC1,101.5,12,?,10,99.4,98.9,nt,nt,nt,nt,nt,nt,
CCOC(=O)c1c(NC(=O)C2CCCO2)sc(C(N)=O)c1C (stereo unspecified),111.4,4,112.8,15,295.0*[activator],133.2,-1.1,99.9,88.2,99.7,92.7,93.4,RGS4-Gao HTS=111.4*
COc1ccccc1C(=O)C1CCCN(C(=O)c2cccnc2SC)C1 (stereo unspecified),97.7,9,98.5,10,101.0,100.8,nt,nt,nt,nt,nt,nt,
O=C(O)CCCCCN1C(=O)/C(=C\c2ccncc2)SC1=S,102.4,7,100.3,11,204.9,122.2,nt,nt,nt,nt,nt,nt,
Cc1ccc(S(=O)(=O)NCCC(=O)Nc2cccc(Cl)c2)cc1,103.3,15,99.1,14,94.5,101.5,nt,nt,nt,nt,nt,nt,
Cc1ccsc1CNC(=O)c1c(-c2ccccc2)noc1C,100.6,nt,?,6,96.0,105.8,nt,nt,nt,nt,nt,nt,
CC(CCc1ccccc1)NC(=O)CSc1nccc(=O)[nH]1 (stereo unspecified),12.2*,43,10.9*,-2,7.1*,21.1*,-1.0,97.3,79.3,91.4,90.5,78.8,
Cc1ccc(C(=O)Nc2ccccc2NC(=O)c2ccc(C)o2)o1,54.8,240*,65.0,3,-12.0,59.8*,-2.0,100.7,97.8,100.2,100.4,118.4,RGS4-Gao HTS=54.8*
